APOBEC3A inh: inhibitors of human APOBEC3A DNA deaminase. recombinant A3A, FAM/TAMRA ssDNA deamination fluorescence. inhibition, % at 20 µM. 330,000 compounds, 0.41% hits;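 active = at least 40% inhibition at 20 µM here, with at most 30% in a related deaminase screen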
Target sequence (P31941 whole entry, looked up): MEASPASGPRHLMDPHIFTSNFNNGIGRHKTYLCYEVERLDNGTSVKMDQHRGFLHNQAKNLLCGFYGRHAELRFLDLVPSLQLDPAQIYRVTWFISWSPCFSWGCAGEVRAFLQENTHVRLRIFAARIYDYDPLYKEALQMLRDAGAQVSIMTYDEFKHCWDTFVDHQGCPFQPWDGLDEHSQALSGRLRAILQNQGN
MIN6 prolif: inducers of beta-cell replication in MIN6 cells; MIN6 cells proliferation, ATPlite luminescence, 48 h; cells starved in 0.2% serum; 100% = growth in 10% serum; proliferation, % at 10 µM; 330,000 compounds, 0.29% hits; AID 2380;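 active = compounds whose signal lies at least 3.5 SD above the mean of all wells on their plate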
A1 inh: inhibitors of the anti-apoptotic protein A1, read as caspase activation; AID 2462; MEF A1-2A-BIM cells, Caspase-Glo 3/7 luminescence, 3 h; percent of clofoctol response, vehicle zero; 330,000 compounds, 0.066% hits; caspase activation, % (no concentration beside the values);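 active = over half of replicate activation scores above 10%, or exactly half above 10 with the replicate mean above 10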
APOBEC3G inh: inhibitors of human APOBEC3G DNA deaminase | inhibition, % at 20 µM | 330,000 compounds, 0.28% hits | recombinant A3G, ssDNA deamination FAM/TAMRA fluorescence | Q9HC16 | AID 493012;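 active = inhibition of at least 40% at 20 µM, with no more than 30% in the related APOBEC3A deaminase screen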
A3A conf: APOBEC3A (human) deaminase inhibition, confirmed. shares compounds with APOBEC3A inh. inhibition, % at 20 µM. 1,400 compounds, 63% hits. recombinant A3A, ssDNA deaminase UDG fluorescence assay;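 active = inhibition reaching a set limit, 80% of the first screen's cutoff, at 20 µM in any replicate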
UDG A3A counter: counter-screen for APOBEC3A inhibitors: UDG; shares compounds with APOBEC3A inh; UDG counterscreen, FAM/TAMRA uracil oligo fluorescence; inhibition, % at 20 µM; 1,000 tested, under 10 active; AID 504714; call rule not given here
APOBEC3G confirm: APOBEC3G (human) deaminase inhibition, confirmed. 890 compounds, 72% hits. recombinant A3G ssDNA deaminase, UDG/FAM-TAMRA fluorescence. inhibition, % at 20 µM. AID 493152. shares compounds with APOBEC3G inh;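 active = inhibition reaching a set limit in any replicate at 20 µM, the limit being 80% of the first screen's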
Of the large screens only hits and unclear results are named; the others gave an inactive call (follow-up assays come after a bar, where shown). Rows were chosen to be rich in hits. Some 1.1% of all compounds tested hit in one or more screens of this group.

N#CCCCCC#N	none (no result: A1 inh)
CN1C2CCC1CC(OC(=O)c1ccc(Cl)cc1)C2 (stereo not given)	none
CCC(=O)c1ccc(OCC(=O)N2CCN(CC(=O)Nc3ccccc3C(F)(F)F)CC2)cc1	none
C[N+]1(C)C2CCC1CC(OC(=O)c1ccccc1)C2 (stereo not given)	APOBEC3A inh 50 | A3A conf 67 | UDG A3A counter inactive
CCOP(=O)(OCC)C1(O)C(=O)Nc2ccccc21 (stereo not given)	none
COc1cc2c(cc1OC)-c1c(OC)c(OC)cc3c1[C@H](C2)[N+](C)(C)CC3	APOBEC3A inh 83 | A3A conf 71 | UDG A3A counter inactive
C[N+]1(C)[C@@H]2CC[C@H]1CC(OC(=O)C(CO)c1ccccc1)C2 (stereo not given in full)	none
CCOP(=S)(OCC)Oc1nc(Cl)c(Cl)cc1Cl	none
CN1C(=O)NC(=O)/C(=C\c2ccc([N+](=O)[O-])o2)C1=O	APOBEC3A inh 65 | A3A conf 54
C[N+]12CCC(CC1)C(C(O)(c1cccc(Cl)c1)c1cccc(Cl)c1)C2 (stereo not given)	APOBEC3A inh 86 | A3A conf 75 | UDG A3A counter inactive
CN1C(=O)NC(=O)/C(=C/c2ccc([N+](=O)[O-])o2)C1=O	none
CN(C)CC1CCCCC1OC(=O)Cc1ccc(Cl)c([N+](=O)[O-])c1 (stereo not given)	APOBEC3A inh 55 | A3A conf 74 | UDG A3A counter inactive
CC(=O)NN1C(=O)c2ccccc2NC1c1cccnc1 (stereo not given)	APOBEC3G inh 54 | APOBEC3G confirm inactive
Cc1ccc(C(O)(c2ccc(C)c(C)c2)C2CN3CCC2CC3)cc1C (stereo not given)	none
Cc1ccc2c(c1Cl)NC(C(=O)O)C1CC(Sc3ccccc3[N+](=O)[O-])C(Cl)C21 (stereo not given)	APOBEC3A inh 41 | A3A conf inactive
Cc1cc(C(=O)CN2CCCC2)c(C)n1-c1ccc(F)cc1	none
C[N+]1(C)C2CCC1CC(OC(=O)C(CO)c1ccccc1)C2 (stereo not given)	APOBEC3A inh 68 | A3A conf 74 | UDG A3A counter inactive
COC12CCC3(CC1C(C)(O)C(C)(C)C)[C@H]1Cc4ccc(O)c5c4[C@@]3(CCN1CC1CC1)C2O5 (stereo not given in full)	none (no result: A1 inh)
CCC12CN3CC(CC)(CN(C1)C3c1cccnc1)C2=O (stereo not given)	none
CCCc1c(C)nc(SCC(=O)C(C)(C)C)nc1OC(=O)N(C)C	none
CC1CCCC(C2(O)C(=O)Nc3ccccc32)C1=O (stereo not given)	APOBEC3A inh 68 | A3A conf 74 | UDG A3A counter inactive
COc1ccc(-n2c(C)cc(C(=O)C[N+]34CCN(CC3)CC4)c2C)cc1	APOBEC3A inh 59 | A3A conf 70 | UDG A3A counter inactive
CCN(CC)C(=O)c1ccc2c(c1)C1C(Cl)C(Sc3ccccc3[N+](=O)[O-])CC1C(C(=O)O)N2 (stereo not given)	none
CC[N+]12CCC(CC1)C(C(O)(c1ccccc1)c1ccccc1)C2 (stereo not given)	none
C[C@]12CCC3C(CC[C@H]4C[C@H](O)CC[C@]34C)C1C[C@@H](CCCCl)[C@@H]2O (stereo not given in full)	none
Cc1cc(C(=O)OCC(=O)Nc2ccccc2F)c(C)n1C1CC1	none (no result: A1 inh)
Oc1ccc2c3c1OC1c4oc5ccccc5c4C[C@@]4(O)[C@@H](C2)N(CC2CC2)CC[C@]314 (stereo not given in full)	none (no result: A1 inh)
CCCC[N+]12CCC(CC1)C(C(=O)c1cccs1)C2 (stereo not given)	APOBEC3A inh 67 | A3A conf 78 | UDG A3A counter inactive
CC(C)[N+]12CCC(CC1)C(C(O)(c1ccccc1)c1ccccc1)C2 (stereo not given)	none (no result: APOBEC3A inh, APOBEC3G inh) | A3A conf 63
